According to PubChem BioAssay (Tox21):
Results filed as inconclusive are left out. A call without a number means that no potency is given here. Activity calls are given as the source filed them. Calls follow the shape of the full dose curve.

Target: Estrogen receptor (Homo sapiens) (UniProt P03372)
Experiment: qHTS assay to identify small molecule agonists of the estrogen receptor alpha (ER-alpha) signaling pathway in the presence of an antagonist (AID 1259383); also: top concentration of the series differs between compounds; nearly all actives have a fitted effect of over 15% in size
Conditions: VM7Luc4E2 cells, ERE-luciferase, +ICI-182,780, 22 h; series mostly up to 92.4 µM
Procedure, shortened: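 In VM7Luc4E2 cells, 4,000 per well, compounds at 15 concentrations were co-incubated 22hr at 37C with 10.0nM final ICI-182,780. Luminescence from the stably transfected 4×ERE-luciferase reporter was recorded 30min after ONE-Glo addition.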

Chain of Estrogen receptor (Homo sapiens) (P03372 whole entry, looked up): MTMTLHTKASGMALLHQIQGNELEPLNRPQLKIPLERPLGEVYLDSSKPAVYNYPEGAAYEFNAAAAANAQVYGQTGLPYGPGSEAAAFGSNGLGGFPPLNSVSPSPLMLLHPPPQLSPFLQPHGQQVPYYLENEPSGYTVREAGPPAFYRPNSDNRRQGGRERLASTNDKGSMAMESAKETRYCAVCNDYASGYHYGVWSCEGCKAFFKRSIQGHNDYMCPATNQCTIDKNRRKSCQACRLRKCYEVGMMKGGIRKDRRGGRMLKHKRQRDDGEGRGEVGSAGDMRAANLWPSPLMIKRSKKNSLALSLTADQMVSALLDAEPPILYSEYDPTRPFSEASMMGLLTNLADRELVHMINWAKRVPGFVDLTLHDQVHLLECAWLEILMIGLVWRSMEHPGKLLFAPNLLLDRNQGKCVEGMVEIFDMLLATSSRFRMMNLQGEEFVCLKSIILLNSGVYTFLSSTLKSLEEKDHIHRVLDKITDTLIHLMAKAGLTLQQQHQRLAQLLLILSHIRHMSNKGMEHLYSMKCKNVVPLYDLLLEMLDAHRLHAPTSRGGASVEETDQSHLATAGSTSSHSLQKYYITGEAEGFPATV

Structure (SMILES) | Potency | activation
O=C(NCc1cccnc1)Nc1ccc([N+](=O)[O-])cc1 | inactive | –
CC[C@H]1C[C@H]2[C@@H]3CCC4=CC(=O)CC[C@@H]4[C@H]3CC[C@]2(C)[C@H]1O | inactive | –
O=C(CBr)Nc1ccc(Cl)cc1C(=O)c1ccccc1F | inactive | –
COc1c(C(C)(C)C)cc([N+](=O)[O-])c(C)c1[N+](=O)[O-] | inactive | –
c1ccoc1 | inactive | –
CCCC(=O)Cl | inactive | –
Nc1nc(=S)[nH][nH]1 | inactive | –
O=C1NCN(c2ccccc2)C12CCN(CCCOc1ccc(F)cc1)CC2 | inactive | –
CCOP(=O)(OCC)O/C(=C/Cl)c1ccc(Cl)cc1Cl | inactive | –
ClC=C(Cl)Cl | inactive | –
COC(N)=O | inactive | –
CCC(Cl)CCl (configuration not stated) | inactive | –
CCCN(CCCl)c1c([N+](=O)[O-])cc(C(F)(F)F)cc1[N+](=O)[O-] | inactive | –
Cn1cc[n+](C)c1 (tested in a mixture with another compound) | inactive | –
C=CC(C)=O | inactive | –
O=C(NC(=O)c1c(F)cccc1F)Nc1ccc(OC(F)(F)C(F)OC(F)(F)F)c(Cl)c1 (configuration not stated) | inactive | –
COc1cc(Cl)c(OC)cc1Cl | inactive | –
CCBr | inactive | –
COc1nn(CSP(=S)(OC)OC)c(=O)s1 | inactive | –
O=C(O)COc1ccc(Cl)cc1 | inactive | –
CN1C(=O)C(O)N=C(c2ccccc2)c2cc(Cl)ccc21 (configuration not stated) | inactive | –
CO[C@@H]1[C@H](OC(=O)NC(=O)CCl)CC[C@]2(CO2)[C@H]1[C@@]1(C)O[C@@H]1CC=C(C)C | – | -0.438% [at 19 µM] (inactive)
OCCCBr | inactive | –
Cl/C=C\C[N+]12CN3CN(CN(C3)C1)C2 | inactive | –
CCOP(=S)(OCC)Oc1cc(Cl)c(Br)cc1Cl | inactive | –

Test system: not listed separately
Experiment: qHTS assay to identify small molecule agonists or antagonists of the thyroid stimulating hormone receptor (TSHR) signaling pathway - wild type cell line counter screen (AID 1259384)
Conditions: HEK293 wild type, cAMP HTRF counter-screen, stronger effect = higher value; series mostly up to 92.4 µM
Procedure, shortened: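 Counter screen in untransfected Hek293: compounds (15-point titration, triplicate) plus phosphodiesterase inhibitor Ro20-1724 added after 18 h plating; 30 min RT. Intracellular cAMP via competitive d2/cryptate immunoassay, 1 h incubation.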

Structure (SMILES) | outcome | cAMP activity change
O=C(NCc1cccnc1)Nc1ccc([N+](=O)[O-])cc1 | inactive | –
CC[C@H]1C[C@H]2[C@@H]3CCC4=CC(=O)CC[C@@H]4[C@H]3CC[C@]2(C)[C@H]1O | inactive | –
O=C(CBr)Nc1ccc(Cl)cc1C(=O)c1ccccc1F | inactive | –
ClCC(Br)CBr (configuration not stated) | inactive | –
c1ccoc1 | inactive | –
CCCC(=O)Cl | inactive | –
Nc1nc(=S)[nH][nH]1 | inactive | –
Brc1ccc(Oc2ccccc2)cc1 | inactive | –
CCOP(=O)(OCC)O/C(=C/Cl)c1ccc(Cl)cc1Cl | inactive | –
CCOP(=S)(OCC)SCSCC | inactive | –
ClC=C(Cl)Cl | inactive | –
CCC(Cl)CCl (configuration not stated) | inactive | –
CCCN(CCCl)c1c([N+](=O)[O-])cc(C(F)(F)F)cc1[N+](=O)[O-] | inactive | –
Cn1cc[n+](C)c1 (tested in a mixture with another compound) | inactive | –
C=CC(C)=O | inactive | –
O=C(NC(=O)c1c(F)cccc1F)Nc1ccc(OC(F)(F)C(F)OC(F)(F)F)c(Cl)c1 (configuration not stated) | inactive | –
COCCOCCO | inactive | –
Clc1ccc(C(OCCN2CCCCC2)c2ccccc2)cc1 (configuration not stated) | inactive | –
CC(=O)[C@H]1CC[C@H]2[C@@H]3CC[C@H]4C[C@](C)(O)CC[C@]4(C)[C@H]3CC[C@]12C | inactive | –
CCBr | inactive | –
COc1nn(CSP(=S)(OC)OC)c(=O)s1 | inactive | –
O=C(O)COc1ccc(Cl)cc1 | inactive | –
CO[C@@H]1[C@H](OC(=O)NC(=O)CCl)CC[C@]2(CO2)[C@H]1[C@@]1(C)O[C@@H]1CC=C(C)C | – | 2.97% [at 18.9 µM] (inactive)
CCCCNP(N)(N)=S | inactive | –
OCCCBr | inactive | –
Cl/C=C\C[N+]12CN3CN(CN(C3)C1)C2 | inactive | –
CCOP(=S)(OCC)Oc1cc(Cl)c(Br)cc1Cl | inactive | –
